Data on 2 compounds can be found in PubChem BioAssay AID504371 (National Center for Advancing Translational Sciences (NCATS), 2011).

The nature of the assay: qHTS Assay for Compounds Blocking the Interaction Between CBF-beta and RUNX1 for the Treatment of Acute Myeloid Leukemia: ME-1 cellular proliferation, SAR for Probe. The following applies: ME-1 cell proliferation, ATP luminescence, 48 h; series mostly up to 56.1 µM. The text has this: NIH Chemical Genomics Center [NCGC] NIH Molecular Libraries Probe Production centers Network [MLPCN] MLPCN Grant: X01MH083259-01 Assay Submitter (PI): Paul Liu NCGC Assay Overview: Core Binding Factor (CBF) abnormalities are associated with 20-25% of all acute myeloid leukemias (AML), of which 5-10% are further sub classified as acute myelomonocytic leukemia with eosinophilia, also known as M4Eo in the FAB classification scheme. This subtype of leukemia is usually associated with chromosome 16 inversion (p13:q22). Chromosome 16 inversion results in formation of the fusion oncogene CBFB-MYH11, which encodes the fusion protein CBF-beta-SMMHC. […] It has been hypothesized that the interference of CBF-beta and RUNX1 binding could have therapeutic implications for patients with CBF mediated leukemias. We developed a CBF-beta and RUNX1 binding assay in AlphaScreenTM format and optimized it for high throughput screening to search for inhibitors. […]
NCGC Assay protocol: 2uL/well media was dispensed per well into 1536-well white solid-bottom plates using Multidrop Combi dispenser. […] The plates were incubated at 37 °C with 5% CO2 and 95% humidity for 48 hours, and then ATP content was measured following the addition of 4uL/well of ATPlite reagent and a 20 min incubation on a ViewLux plate reader.

Results filed as inconclusive are left out. A call without a number means that no potency is given here. Active and inactive are the calls of the source. Calls follow the shape of the dose curve; as a rule, active = well fitted curve in the direction sought with a large enough effect; inconclusive = small, poorly fitted or top-dose-only effect, or another doubt; inactive = no such curve, though single readings can be large or run the other way.

In the case of `Nc1ccc(Cl)cc1C(=O)c1ccc[nH]1`, the Potency was 109 µM (active).
Regarding `CCc1sc(N)nc1-c1ccc(OC)cc1`, the Potency entry was “inactive”.
